Screens (PubChem)
DT40 TDP1 no CPT = qHTS for Inhibitors of human tyrosyl-DNA phosphodiesterase 1 (TDP1): qHTS in cells in absence of CPT; DT40 Tdp1-/- hTDP1 cells, no CPT, ATP luminescence, 48 h; 420,000 tested, 15% active; Potency, µM (top dose mostly 46.2 µM), for the others: at the top dose activity change, negative = growth inhibition, usual class: inhibitors; also: potency is read from the fitted curve at half-maximal effect; nearly all actives have a fitted effect of over 55% in size
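DT40 Tdp1-/-;hTDP1 cells, no CPT (DMSO vehicle only), 400 cells/well; compounds pin-transferred; ≥48 hr, 37 °C; CellTiter-Glo 30 min RT dark, luminescence read.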
Giardia killer = Giardia lamblia killing; Giardia lamblia trophozoite viability; activity change, % at 7.66 µM, hits read low; 340,000 tested, 0.15% active; AID 540267; in the data active = activity change below about -80%; inconclusive = between about -30% and that limit;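 also: parasites exposed to compound for two days anaerobically before the ATP read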
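Trophozoite viability was measured as ATP-dependent luminescence, read 15-30 min after reagent addition. Before that, parasites at 100 cells/well were exposed to compounds for 48 h, anaerobically, at 37 deg C.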
IL1B secr inh = inhibitors of inflammasome signaling (IL-1 beta secretion); THP-1 LPS/ATP IL-1B secretion, AlphaLISA, 16 h; active compounds read low; activity change, % at 57.5 µM; 360,000 tested, 4.7% active; in the data active = activity change below about -50%; inconclusive = mostly about -30% to -49%
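Secreted IL-1B measured by AlphaLISA bead assay after 16 h compound exposure of THP-1 cells; compounds (final up to 57.5 uM) added 1 h before LPS (250 ng/mL) and ATP (1.25 mM) stimulation; lower signal means less secretion.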
DT40 TDP1 CPT = DT40-hTDP1 cell growth loss with CPT; AID 686979; 420,000 tested, 12% active; chicken DT40 Tdp1-/-;hTDP1 cells + 20 nM CPT, ATP luminescence, 48 h; Potency, µM (titrated, usually from 46.2 µM), inactives show at the highest dose activity change, negative = growth inhibition, most hits filed as inhibitors; also: potency is read from the fitted curve at half-maximal effect; nearly all actives have a fitted effect of over 55% in size
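Chicken DT40 Tdp1-/- cells stably complemented with human TDP1 were seeded at 400 cells/well in medium containing 20 nM camptothecin, exposed to pin-transferred compounds, and grown at 37 °C for at least 48 hr. Viability was read as ATP luminescence.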
ELG1 repair inh = inhibitors of ELG1-dependent DNA repair in HEK293T cells. 330,000 tested, 2.3% active. AID 504467. Potency, µM (top dose mostly 46.1 µM), without a hit: at the top dose activity change, negative = inhibition, most hits filed as inhibitors. HEK293T ELG1-luciferase reporter, luminescence, 16 h; DNA damage induced by 5-fluorouridine; also: potency is read from the fitted curve at half-maximal effect; nearly all actives have a fitted effect of over 55% in size
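Overnight (16 hr) co-exposure of 2,000 cells/well to 5-fluorouridine and compound at 37 °C preceded detection. Luciferase was quantified via ONE-Glo luminescence; loss of signal denotes inhibition.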
TDP1 block = inhibitors of human tyrosyl-DNA phosphodiesterase TDP1; recombinant TDP1, AlphaScreen DNA substrate cleavage; Potency, µM (titrated, usually from 130 µM), without a hit: at the top dose activity change, negative = inhibition, most hits filed as inhibitors; 350,000 tested, 0.28% active; also: potency is read from the fitted curve at half-maximal effect; nearly all actives have a fitted effect of over 40% in size
Target sequence (Q9NUW8 whole entry, looked up): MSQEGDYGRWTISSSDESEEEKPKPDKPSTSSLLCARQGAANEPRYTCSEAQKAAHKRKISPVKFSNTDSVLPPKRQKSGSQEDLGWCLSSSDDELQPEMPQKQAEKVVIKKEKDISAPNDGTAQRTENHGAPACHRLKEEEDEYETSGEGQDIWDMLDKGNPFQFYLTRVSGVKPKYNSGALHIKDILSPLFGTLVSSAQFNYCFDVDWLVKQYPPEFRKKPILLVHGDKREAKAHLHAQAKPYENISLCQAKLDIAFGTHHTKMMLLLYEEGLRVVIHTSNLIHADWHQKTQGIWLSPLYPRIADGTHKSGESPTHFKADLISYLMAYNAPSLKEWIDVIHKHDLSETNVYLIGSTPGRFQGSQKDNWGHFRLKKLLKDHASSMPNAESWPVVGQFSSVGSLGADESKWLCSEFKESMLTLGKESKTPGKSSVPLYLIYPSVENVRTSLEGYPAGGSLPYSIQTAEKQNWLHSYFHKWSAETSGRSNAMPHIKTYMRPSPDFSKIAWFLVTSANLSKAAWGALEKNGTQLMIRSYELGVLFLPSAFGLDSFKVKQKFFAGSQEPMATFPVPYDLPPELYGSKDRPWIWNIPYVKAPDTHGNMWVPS
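E. coli-derived human Tdp1, 1 nM final. Cpd preinc 15 min RT; substrate 15 nM final, 5 min RT; AS bead mix 10 ug/ml final, 10 min RT. Signal loss = tyrosine-FITC cleavage. No-enzyme wells = max signal.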
Numbers without * were called inactive; u = inconclusive; x = no result shown; ! = repeats disagree. Rows were chosen to be rich in hits. Some 19% of all compounds tested hit in one or more screens of this group. Unless noted, calls follow the shape of the dose curve; as a rule, active = well fitted curve in the direction sought with a large enough effect; inconclusive = small, poorly fitted or top-dose-only effect, or another doubt; inactive = no such curve, though single readings can be large; an effect the other way counts as inactive or inconclusive. % is scaled to controls: 0 for no effect and ±100 for the full control effect.

SMILES	DT40 TDP1 no CPT	Giardia killer	IL1B secr inh	DT40 TDP1 CPT	ELG1 repair inh	TDP1 block
CSc1nn(Cc2cccc(Cl)c2)c(N(C(C)=O)C(C)=O)c1S(=O)(=O)c1ccccc1	21µM*	x	x	u	x	-3%
CC(=O)N1c2ccc(Cl)cc2C2C=CCC2C1c1cccc2ccccc12 (stereo not given)	u	14	u	23µM*	23µM*	0%
COc1ccccc1CNS(=O)(=O)CCNCCc1ccccc1	-9%	1	13	-20%	x	x
Cc1ccc(-c2ccnc(-n3ncc(C(=O)N(C)CC4CCCN(C)C4)c3C)n2)o1 (stereo not given)	-5%	x	x	29%	x	x
Cc1ccc(C)c(C(=O)COc2ccccc2[N+](=O)[O-])c1	10µM*	u	-51*	5.2µM*	2%	3%
Cc1ccc(OCC(=O)OCC(=O)Nc2ccc3c(c2)OCO3)cc1C	-4%	-16	9	-9%	19%	2%
O=C(Nc1ccc2ncccc2c1)c1cccc(Br)c1	-22%	6	-5	u	u	x
O=C(NCC1CCCO1)C(=Cc1cccc([N+](=O)[O-])c1)C(=O)NCC1CCCO1 (stereo not given)	23µM*	-3	-110*	u	u	3%
Cc1ccccc1OCCC(=O)Nc1ccccc1C(=O)NC1CC1	-7%	-18	19	-23%	0%	0%
NC(=O)Nc1ccc(C(=O)OCC(=O)N2CCc3ccccc3C2)cc1	16%	-12	-28	-19%	8%	4%
COc1cc([C@@H]2c3cc4c(cc3[C@@H](OC3OC5COC(C)OC5C(O)C3O)[C@H]3COC(=O)[C@H]23)OCO4)cc(OC)c1O (stereo not given in full)	x	x	x	x	x	16%
CCCCn1c(SCC(=O)Nc2ccc3c(c2)CCC3)nc2ccccc2c1=O	0%	2	2	u	10%	3%
CCc1nc2ccc(C(=O)NCCOc3ccc(OC)cc3)cn2c1N(C)Cc1ccc(OC)cc1	21µM*	x	-22	u	x	x
CN1C(C(=O)c2ccccc2)=C(N)c2ccccc2S1(=O)=O	7%	1	-13	-17%	u	6%
COC(=O)c1c(C)[nH]c(C(=O)C(C)OC(=O)c2cc(C)oc2C)c1C (stereo not given)	16µM*	-5	8	u	-7%	1%
Clc1cccc(N2CCN(c3c4c(nc5nncn35)CCC4)CC2)c1	7.3µM*	x	x	18µM*	x	7%
CC(C)(C)c1ccc(C(=O)Nc2ccc(F)cc2)s1	15µM*	4	-62*	0%	u	x
COc1ccc(S(=O)(=O)N(C)C[C@H]2Oc3ncc(-c4ccncc4)cc3C(=O)N([C@@H](C)CO)C[C@@H]2C)cc1	u	x	u	-21%	x	x
CCN(c1ccccc1)c1nnc(NC(=O)Nc2ccc(Br)cc2)s1	3.7µM*	x	x	2.9µM*	x	9%
Cc1ccc(C)c(S(=O)(=O)N2CCN(C(=O)Cc3sc(C)nc3-c3ccc(F)cc3)CC2)c1	u	16	-25	u	x	x
COc1cccc(CNC(=O)c2cnc3sc(N4CCCC4)nn3c2=O)c1OC	-15%	x	x	3%	x	7%
CCOC(=O)C1=C(CC)Nc2ccccc2N=C1NC(=O)CCNC(C)=O	u	-7	-5	2%	-3%	-4%
O=C(CSc1nc2ncc(Cl)cc2[nH]1)Nc1ccccc1-c1ccccc1	u	19	-20	u	u	2%
Cc1ccc(C(=O)N/C(=C\c2ccc(-c3ccc(Cl)cc3)o2)C(=O)NCCCN(C)C)cc1	12µM*	-18	-67*	12µM*	u	6%
CCOc1ccccc1NC(=S)NCc1ccccc1	u	-5	24	10µM*	-2%	x
SMILES	DT40 TDP1 no CPT	Giardia killer	IL1B secr inh	DT40 TDP1 CPT	ELG1 repair inh	TDP1 block
Cn1nc(C(C)(C)C)cc1C(=O)NCc1ccc(N2CCCC2=O)cc1	2.3µM*	6	-12	3.3µM*	-22%	5%
O=C(CN1C(=O)C2(SCC(=O)N2c2ccc(Cl)cc2)c2ccccc21)NCCc1ccccc1 (stereo not given)	18µM*	x	x	u	x	5%
Cn1c(Oc2ccc(Cl)cc2)nc2c1c(=O)n(Cc1ccc(F)cc1)c(=O)n2C	-26%	x	x	-2%	x	x
COc1ccc(-c2cc(C(=O)Nc3cc(OC)cc(C(=O)Nc4cccc(C(F)(F)F)c4)c3)[nH]n2)cc1	2.6µM*	-15	46	2.3µM*	-4%	-9%
c1ccc(CN2CCc3[nH]c4ccccc4c3C2)cc1	u	7	-3	-21%	x	x
C(=N\Nc1ccccn1)/c1ccc2c(c1)OCCO2	u	-17	-69*	-4%	u	8%
CCCCN(C(=O)c1ccc(-c2ccc([N+](=O)[O-])cc2)o1)c1c(N)n(CC(C)C)c(=O)[nH]c1=O	-21%	14	-21	u	-2%	-2%
OC(c1ccc(F)c(F)c1)c1nc(-c2cccc3cccnc23)cs1 (stereo not given)	u	x	-19	u	x	x
COc1ccccc1C(=O)NCC(c1cccs1)N1CCc2ccccc21 (stereo not given)	18µM*	-13	-1	21µM*	u	1%
Oc1ccc(C[C@H]2CNC(=S)N2CCc2cc(C(F)(F)F)cc(C(F)(F)F)c2)cc1	u	-17	15	-19%	2%	4%
